Compounds with a hit are over-represented: about 12% of the library has one in this group of screens.
RORgamma inh – blocks mouse ROR gamma transcriptional activity | AID 2551 | Potency, µM (series often up to 53.6 µM), for inactives: at the highest dose activity change, negative = inhibition, usual class: inhibitors | hit rate 5.4% among 310,000 | Drosophila S2 Gal4-RORgamma UAS-luciferase reporter, 20 h | P51450; also: nearly all actives have a fitted effect of over 60% in size
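Compounds are pin-transferred onto Drosophila Schneider cells expressing a copper-inducible Gal4–ROR gamma transactivation domain fusion. After 1 hr, copper sulfate is added to 700 uM final; luciferase is read 20 hr later.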
PLK1 PBD block – PLK1 (human) polo-box domain binding inhibition; Plk1 PBD binding of FITC phosphopeptide, fluorescence polarization; Potency, µM, for the others: max response, negative = inhibition, most hits filed as inhibitors; P53350; AID 720504; hit rate 2.8% among 360,000; also: series mostly up to about 57 µM; nearly all actives have a fitted effect of over 65% in size
Sfp PPTase inh – inhibitors of Bacillus subtilis Sfp phosphopantetheinyl transferase | Q9F4F7 | Biochemical Sfp PPTase activity, qHTS | Potency, µM, for inactives: largest response in the series, negative = inhibition, hits mostly inhibitors | hit rate 3.5% among 310,000 | AID 1490;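 also: the enzyme is Sfp with the accession as filed and its product quenches rhodamine fluorescence; 0% = enzyme reaction without inhibitor and -100% = no enzyme wells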
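With Hepes-Na pH 7.6 buffer containing 10 mM MgCl2, Sfp (15 nM) modified BHQ-2-YbbR (12.5 uM) using rhodamine-CoA (5 uM). Two reads 30 minutes apart at 525/598 nm yielded each well's rate.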
ALDH1A1 block – ALDH1A1 (human) enzyme inhibition; P00352; Purified ALDH1A1, NADH fluorescence, propionaldehyde substrate; Potency, µM (series often up to 75.3 µM), inactives show top-dose activity, negative = inhibition, hits mostly inhibitors; hit rate 7.3% among 220,000; active = well fitted inhibition curve with a large enough effect, not every such curve was filed as active; inconclusive = small, poorly fitted or top-dose-only effect, or another doubt; inactive = no such curve, though single readings can be large or run the other way;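 also: plate controls were no enzyme wells and a reference inhibitor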
Target sequence (P00352 whole entry, looked up): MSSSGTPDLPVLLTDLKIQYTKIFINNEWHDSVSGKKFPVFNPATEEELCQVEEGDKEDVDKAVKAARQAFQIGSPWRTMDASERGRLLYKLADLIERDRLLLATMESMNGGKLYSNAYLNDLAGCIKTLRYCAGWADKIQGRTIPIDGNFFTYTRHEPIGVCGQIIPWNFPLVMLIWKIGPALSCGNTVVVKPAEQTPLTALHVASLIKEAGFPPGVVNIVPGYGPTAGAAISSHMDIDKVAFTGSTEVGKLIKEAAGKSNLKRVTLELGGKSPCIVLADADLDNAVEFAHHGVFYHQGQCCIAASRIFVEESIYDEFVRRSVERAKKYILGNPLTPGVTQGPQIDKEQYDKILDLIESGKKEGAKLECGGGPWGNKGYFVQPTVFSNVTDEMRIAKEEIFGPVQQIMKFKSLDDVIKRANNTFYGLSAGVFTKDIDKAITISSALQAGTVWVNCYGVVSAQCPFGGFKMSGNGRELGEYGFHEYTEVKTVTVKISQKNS
Gal4-VP16 FLuc – inhibits Gal4-VP16 luciferase reporter, ROR gamma counter-screen; hit rate 3.5% among 310,000; Drosophila S2 Gal4-VP16 UAS-luciferase, luminescence, 20 h; Potency, µM (highest dose often 53.6 µM), inactives show top-dose activity, negative = inhibition, hits mostly inhibitors;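 also: Gal4-VP16 expression switched on by copper sulfate through the metallothionein promoter; nearly all actives have a fitted effect of over 50% in size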
Starred values were filed as active, the others as inactive; ? = inconclusive; nt = no result given; [ ] = remark or other dose. Unless noted, calls follow the shape of the dose curve; as a rule, active = well fitted curve in the direction sought with a large enough effect; inconclusive = small, poorly fitted or top-dose-only effect, or another doubt; inactive = no such curve, though single readings can be large; an effect the other way counts as inactive or inconclusive. Unless noted, % is scaled to controls: 0 for no effect and ±100 for the full control effect; potency is read from the fitted curve at half-maximal effect.

SMILES | RORgamma inh | PLK1 PBD block | Sfp PPTase inh | ALDH1A1 block | Gal4-VP16 FLuc
O=C(O)CCC(=O)Nc1sc2c(c1C(=O)NC1CCCC1)CCCC2 | 7% | -18% | 14% | nt | -7%
CCCCC(=O)Nc1ccc(C(=O)Nc2ccc(S(=O)(=O)Nc3ccc(C)cc3)cc2)cc1 | ? | 1% | 14% | 6% | 11µM*
O=C(NC(=S)Nc1ccccc1N1CCCCC1)c1ccc(F)cc1Cl | 4.5µM* | 4% | 10% | nt | 3.2µM*
COc1ccccc1S(=O)(=O)Cc1ccc(C(=O)N2CCN(c3ccccn3)CC2)o1 | 91% | 27µM* | 79µM* | -9% | 3%
CCc1ccc2nc(NC(=O)c3ccc(N4C(=O)CCC4=O)cc3)sc2c1 | 15% | 2% | 22% | nt | -9%
Cc1ccc(CNC(=O)c2ccccc2NC(=O)C2=CSCCO2)cc1 | 14% | 0% | -3% | nt | 8%
COCCNc1nc(C)nc2c1nc(-c1ccccc1)n2C1CCN(Cc2ccccc2)C1 (stereo not drawn) | -10% | nt | 9% | ? | 10%
N#C/C(=C\c1ccc(C#N)cc1)C(=O)c1ccccc1 | ? | 4.7µM* | 50µM* | 0.79µM* | ?
COC(=O)CC/C(O)=C1\C(=O)CC(C)(C)CC1=NCCc1nc2ccccc2[nH]1 | 12% | 21µM* | 9% | 16% | 3%
COCCNC(=S)N/N=C(\C)c1ccccc1F | 3.5µM* | -18% | 0% | ? | 20µM*
NC(c1csc(Nc2ncccn2)n1)c1ccccc1Cl (stereo not drawn) | nt | 4% | nt | nt | nt
C#CCOc1c(Br)cc(/C=N\NC(=O)CN2CCOCC2)cc1OCC | 12% | -3% | 13% | ? | 35µM*
COCOc1cc(OC)ccc1C(=O)/C=C\c1ccc2c(c1)OCO2 | 13%[10 µM] | nt | 2% | -17%[13.5 µM] | ?
CCOc1ccc(-c2csc(N)c2C(=O)OC)cc1 | -18% | 7.9µM* | 45µM* | 22µM* | 1%
Cc1ccccc1-n1c(-c2ccncc2)n[nH]c1=S | 13µM* | -16% | ? | 16µM* | -18%
C/C=C\C(=O)Nc1cccc(C2=NOC3(C2)C[C@H](C(N)=O)N(C(=O)Cc2ccc([N+](=O)[O-])cc2)C3)c1 (stereo partly drawn) | -5% | -3% | -15% | nt | -1%
C=CCNc1nc(Cl)nc(Nc2cc(Cl)ccc2OC)n1 | ? | 21µM* | -1% | nt | ?
O=C(c1cc2cc(Cl)ccc2o1)N1CCCC1 | -19% | -16% | -8% | nt | 1%
COc1ccc(/C=C2\CC/C(=C\c3ccc(OC)c(OC)c3)C2=O)cc1OC | 2.2µM* | -11% | -20% | -13% | 16µM*
O=C(O)c1cc(N/N=C/c2c[nH]c3ccccc23)ccc1Cl | 29% | ? | -3% | nt | 18%
CCCC/C=C/C(NC(=O)Oc1cccc(C(F)(F)F)c1)c1ccccc1 (stereo not drawn) | 25% | nt | 18% | -9% | -6%
NC(=O)C1CCN(CC(=O)NC2CCCc3ccccc32)CC1 (stereo not drawn) | 0% | 0% | 3% | 14% | 3%
CC(NC(=S)Nc1ccc(F)cc1)c1ccccc1 (stereo not drawn) | 7.1µM* | -7% | 17% | nt | 7.9µM*
Cc1cc2oc(=O)cc(-c3ccccc3)c2c(C)c1-c1ccc(C#N)cc1 | 34% | -13% | -2% | 13µM* | -11%
O=C(O)c1cccc(CSc2nc(-c3ccc(Cl)cc3)cc(C(F)(F)F)n2)c1 | 10% | 27µM* | -6% | 2% | -11%
SMILES | RORgamma inh | PLK1 PBD block | Sfp PPTase inh | ALDH1A1 block | Gal4-VP16 FLuc
CCN1C(=O)C2(C(C#N)=C(N)Oc3n[nH]c(-c4ccccc4)c32)c2ccccc21 (stereo not drawn) | 22% | -4% | 2% | 0% | -1%
Cc1ccc2c(C)ccc(O)c2n1 | 11µM* | -3% | 45µM* | 7% | ?
Oc1ccc(Br)cc1C=Nc1ccc(Cl)cc1 | -38% | 21µM* | 6% | 7% | 4%
COc1ccc(CCN2CN(S(=O)(=O)c3ccc(OC)cc3)c3nc4ccccc4nc32)cc1 | ? | 24µM* | 9% | ? | 11%
COC(=O)C1CCN(C(=O)C2CCN(C(=O)[C@@H](NS(=O)(=O)c3ccc(C)cc3)C(C)C)CC2)CC1 | 1.1µM* | -2% | 11% | nt | ?
COc1cc(N=C(N)N=C(N)N)c2ncccc2c1 | nt | nt | nt | 9%[13.5 µM] | nt
O=C(NC(=S)Nn1cnnc1)c1cccc(Br)c1 | -27% | ? | -68% | 7.9µM* | 7%
C[C@H]1CC[C@H]2C(=O)N3[C@H](c4ccccc4Br)[C@@H](C)CC[C@H]3C(=O)N2[C@@H]1c1ccccc1Br | ? | nt | 6% | ? | -22%
COC(=O)[C@@]1(Cc2ccccc2)[C@H]2c3cc(C(=O)N(C)C)n(Cc4ccc(S(C)(=O)=O)cc4)c3C[C@H]2CN1C(=O)c1ccccc1 | ? | nt | 0% | -9% | 24%
COc1ccc(C(=O)NNC(=O)C(Cc2ccc(O)cc2)NC(=O)c2ccccc2NC(=O)c2ccc(OC)cc2)cc1 (stereo not drawn) | 2% | -4% | 22µM* | ? | -16%
CC1(C(=O)Nc2cccc3ccccc23)CCN1C(=O)Cc1ccc(Cl)cc1Cl (stereo not drawn) | nt | -5% | nt | nt | nt
CNc1cc(-c2ccccc2C)ncn1 | 3% | nt | 79µM* | 4% | 16%
COc1ccccc1NS(=O)(=O)c1cccc(NC(=O)NCCCl)c1 | 7% | 27µM* | 3% | nt | -1%
COc1cc(/C=C/C(=O)c2ccc(NS(=O)(=O)c3ccc(C)cc3)cc2)cc(OC)c1O | ? | 10% | -8% | 22µM* | ?
O=C(Nc1ccc(Cl)cc1)Nc1ccccn1 | 36% | 6% | 6% | nt | -1%
COc1ccc(C(=O)NC(=S)NCC2CCCO2)cc1 (stereo not drawn) | 13µM* | -8% | 23% | ? | ?
O=C(NC(=S)N1CCOCC1)c1cc2ccccc2o1 | 1µM* | -6% | ? | 25µM* | 3.2µM*
CC(CNCC1CCCO1)COc1ccccc1 (stereo not drawn) | 22% | 30µM* | 6% | -15% | 15%
N#CC1=C(S)N(c2ccc(F)cc2)C2(CCCCC2)NC1=O | ? | -23% | 20µM* | -2% | -79%
CCN(CC)c1ccc(/C=N/NC(=S)NCc2ccco2)cc1 | 1.8µM* | -12% | 15% | ? | 3.2µM*
O=C1C2CCCN2C(c2ccccc2)N1c1ccc(Cl)cc1 (stereo not drawn) | -1% | -7% | 6% | 3% | 4%
COc1cc(CNC(=O)c2cc(-c3cc(OC)ccc3Cl)n[nH]2)cc(OC)c1 | nt | 5% | nt | nt | nt
O=C(NNc1cc(Br)c(O)c(Br)c1)c1ccccc1 | ? | -21% | -56% | 18µM* | -1%
O=C(/C=C/Nc1ccccc1)c1ccccc1 | -6% | 2% | 1% | ? | 5%
O=C1c2cccc([N+](=O)[O-])c2C(=O)N1CCO | 1% | -17% | 7% | 6% | -4%
O=C(CNCCN1CCOCC1)Nc1ccccc1Sc1ccccc1 | -20%[10 µM] | -15% | 56µM* | 32µM* | -10%
CN(c1cccc(NC(=O)CN(c2ccc(F)cc2)S(C)(=O)=O)c1)S(C)(=O)=O | 3% | 1% | 10% | -3% | -4%

High-throughput results from PubChem BioAssay.
